Data published in PubChem BioAssay AID1159580 (chemical genetic matrix, 2015).
Values joined by “and” are separate entries in the source; they are usually repeats but may differ in a detail not shown here. Identical values can stand only once. Hit rate of the full screen: of about 5,500 compounds, about 2,000 (36%) were called active. Another 18% or so got no clear call; they are omitted. Cut-off read from the data, not from the text of the source: active = normalized growth mostly below about 0.91 (no sharp cut-off); inconclusive = no clear call, values can overlap the other calls; inactive = mostly above about 0.92. The list shows a part of the results.

Test: chemical genetic growth profiling, strain panel (AID 1159580);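 note: tested at 20 µM; growth read once vehicle control cultures reached saturation at 30 °C; 1 = growth at the plate median or of vehicle wells; lower values mean less growth of the strain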
Conditions: S. cerevisiae deletion strains, growth OD

Structure (SMILES): O=c1oc2c(O)c(O)cc3c(=O)oc4c(O)c(O)cc1c4c23
- normalized growth (locus YAL013W, strain DEP1, stronger effect = lower value): 0.55 (active)
- normalized growth (locus YAL021C, strain ccr4, stronger effect = lower value): 0.352 (active)
- normalized growth (locus YAL026C, strain drs2, stronger effect = lower value): 0.545 (active)
- normalized growth (locus YAL030W, strain snc1, stronger effect = lower value): 0.817 (active)
- normalized growth (locus YBL061C, strain skt5, stronger effect = lower value): 0.591 (active)
- normalized growth (locus YBR009C, strain hhf1, stronger effect = lower value): 0.754 (active)
- normalized growth (locus YBR021W, strain FUR4, stronger effect = lower value): 0.907 (inactive)
- normalized growth (locus YBR023C, strain chs3, stronger effect = lower value): 0.533 (active)
- normalized growth (locus YBR171W, strain sec66, stronger effect = lower value): 0.938 (inactive)
- normalized growth (locus YBR229C, strain ROT2, stronger effect = lower value): 0.903 (active)
- normalized growth (locus YBR231C, strain swc5, stronger effect = lower value): 0.53 (active)
- normalized growth (locus YBR279W, strain paf1, stronger effect = lower value): 0.699 (active)
- normalized growth (locus YCL011C, strain gbp2, stronger effect = lower value): 0.745 (active)
- normalized growth (locus YCL016C, strain dcc1, stronger effect = lower value): 0.722 (active)
- normalized growth (locus YCL029C, strain bik1, stronger effect = lower value): 0.502 (active)
- normalized growth (locus YCL061C, strain MRC1, stronger effect = lower value): 0.84 (active)
- normalized growth (locus YCL069W, strain vba3, stronger effect = lower value): 0.855 (active)
- normalized growth (locus YCR088W, strain abp1, stronger effect = lower value): 0.895 (active)
- normalized growth (locus YDL005C, strain med2, stronger effect = lower value): 0.986 (inactive)
- normalized growth (locus YDL035C, strain GPR1, stronger effect = lower value): 0.681 (active)
- normalized growth (locus YDL040C, strain nat1, stronger effect = lower value): 0.868 (active)
- normalized growth (locus YDL074C, strain BRE1, stronger effect = lower value): 0.541 (active)
- normalized growth (locus YDL101C, strain DUN1, stronger effect = lower value): 0.598 (active)
- normalized growth (locus YDL185W, strain tfp1, stronger effect = lower value): 0.835 (active)
- normalized growth (locus YDL192W, strain arf1, stronger effect = lower value): 0.558 (active)
- normalized growth (locus YDR001C, strain nth1, stronger effect = lower value): 0.96 (inactive)
- normalized growth (locus YDR069C, strain doa4, stronger effect = lower value): 0.521 (active)
- normalized growth (locus YDR101C, strain arx1, stronger effect = lower value): 0.749 (active)
- normalized growth (locus YDR137W, strain rgp1, stronger effect = lower value): 0.496 (active)
- normalized growth (locus YDR150W, strain NUM1, stronger effect = lower value): 0.778 (active)
- normalized growth (locus YDR159W, strain sac3, stronger effect = lower value): 0.738 (active)
- normalized growth (locus YDR162C, strain NBP2, stronger effect = lower value): 0.661 (active)
- normalized growth (locus YDR195W, strain ref2): 0.876 (inactive)
- normalized growth (locus YDR297W, strain sur2, stronger effect = lower value): 0.746 (active)
- normalized growth (locus YDR318W, strain mcm21, stronger effect = lower value): 0.651 (active)
- normalized growth (locus YDR334W, strain swr1, stronger effect = lower value): 0.574 (active)
- normalized growth (locus YDR335W, strain msn5, stronger effect = lower value): 0.784 (active)
- normalized growth (locus YDR388W, stronger effect = lower value): 0.538 (active)
- normalized growth (locus YDR392W, strain spt3, stronger effect = lower value): 0.695 (active)
- normalized growth (locus YDR502C, strain sam2, stronger effect = lower value): 0.561 (active)
- normalized growth (locus YEL003W, strain gim4, stronger effect = lower value): 0.697 (active)
- normalized growth (locus YEL037C, strain rad23, stronger effect = lower value): 0.767 (active)
- normalized growth (locus YEL061C, strain CIN8 (second series), stronger effect = lower value): 0.917 (inactive)
- normalized growth (locus YEL061C, strain CIN8, stronger effect = lower value): 0.753 (active)
- normalized growth (locus YER015W, strain faa2, stronger effect = lower value): 0.583 (active)
- normalized growth (locus YER016W, strain bim1, stronger effect = lower value): 0.818 (active)
- normalized growth (locus YER110C, stronger effect = lower value): 0.971 (inactive)
- normalized growth (locus YER111C, strain swi4, stronger effect = lower value): 0.436 (active)
- normalized growth (locus YER155C, strain BEM2 (second series), stronger effect = lower value): 0.745 (active)
- normalized growth (locus YER155C, strain BEM2, stronger effect = lower value): 0.74 (active)
- normalized growth (locus YER167W, strain BCK2, stronger effect = lower value): 0.799 (active)
- normalized growth (locus YFR010W, strain ubp6, stronger effect = lower value): 0.713 (active)
- normalized growth (locus YGL078C, strain dbp3, stronger effect = lower value): 0.976 (inactive)
- normalized growth (locus YGL086W, strain mad1, stronger effect = lower value): 0.583 (active)
- normalized growth (locus YGL167C, strain pmr1, stronger effect = lower value): 0.653 (active)
- normalized growth (locus YGL173C, strain kem1, stronger effect = lower value): 0.417 (active)
- normalized growth (locus YGL227W, strain vid30, stronger effect = lower value): 1 (inactive)
- normalized growth (locus YGL240W, strain doc1, stronger effect = lower value): 0.923 (inactive)
- normalized growth (locus YGL248W, strain PDE1, stronger effect = lower value): 0.649 (active)
- normalized growth (locus YGL253W, strain hxk2, stronger effect = lower value): 0.768 (active)
- normalized growth (locus YGR078C, strain PAC10, stronger effect = lower value): 0.616 (active)
- normalized growth (locus YGR135W, strain pre9, stronger effect = lower value): 0.559 (active)
- normalized growth (locus YGR252W, strain gcn5, stronger effect = lower value): 0.588 (active)
- normalized growth (locus YHR013C, strain ard1, stronger effect = lower value): 0.563 (active)
- normalized growth (locus YHR027C, strain rpn1, stronger effect = lower value): 0.539 (active)
- normalized growth (locus YHR030C, strain SLT2, stronger effect = lower value): 0.41 (active) and 0.994 (inactive)
- normalized growth (locus YHR079C, strain IRE1 (second series), stronger effect = lower value): 0.824 (active)
- normalized growth (locus YHR079C, strain IRE1, stronger effect = lower value): 0.978 (inactive)
- normalized growth (locus YHR094C, strain hxt1, stronger effect = lower value): 0.964 (inactive)
- normalized growth (locus YHR129C, strain ARP1, stronger effect = lower value): 0.603 (active)
- normalized growth (locus YHR142W, strain chs7, stronger effect = lower value): 0.563 (active)
- normalized growth (locus YHR200W, strain rpn10, stronger effect = lower value): 0.712 (active)
- normalized growth (locus YIL066C, strain RNR3, stronger effect = lower value): 0.669 (active)
- normalized growth (locus YIL073C, strain SPO22, stronger effect = lower value): 0.546 (active)
- normalized growth (locus YIL125W, strain kgd1, stronger effect = lower value): 0.956 (inactive)
- normalized growth (locus YIR030C, strain dcg1, stronger effect = lower value): 0.776 (active)
- normalized growth (locus YJL092W, strain hpr5, stronger effect = lower value): 0.861 (active)
- normalized growth (locus YJL095W, strain BCK1 (second series), stronger effect = lower value): 0.675 (active)
- normalized growth (locus YJL095W, strain BCK1, stronger effect = lower value): 0.28 (active) and 0.983 (inactive)
- normalized growth (locus YJL115W, strain asf1, stronger effect = lower value): 0.912 (inactive)
- normalized growth (locus YJL129C, strain trk1, stronger effect = lower value): 0.898 (inactive)
- normalized growth (locus YJL134W, strain LCB3, stronger effect = lower value): 0.823 (active)
- normalized growth (locus YJL154C, strain vps35, stronger effect = lower value): 0.864 (active)
- normalized growth (locus YJL164C, strain tpk1, stronger effect = lower value): 0.679 (active)
- normalized growth (locus YJL166W, strain qcr8, stronger effect = lower value): 0.73 (active)
- normalized growth (locus YJL168C, strain set2, stronger effect = lower value): 0.898 (active)
- normalized growth (locus YJL187C, strain SWE1 (second series), stronger effect = lower value): 0.493 (active)
- normalized growth (locus YJL187C, strain SWE1, stronger effect = lower value): 0.742 (active)
- normalized growth (locus YJR043C, strain POL32, stronger effect = lower value): 0.596 (active)
- normalized growth (locus YJR066W, strain TOR1, stronger effect = lower value): 0.974 (inactive)
